# Assay results reported in PMC9574860, “Chemical Toolkit for PARK7: Potent, Selective, and High-Throughput” (Journal of Medicinal Chemistry, 2022).
# The campaign covered roughly 7,900 compounds. About 400 (5.1%) showed an effect of 50% or more. The sample as a whole holds a higher share of strong results than the screen did.
# Biological target: Parkinson's disease protein 7 (PARK7/DJ1) (human, UniProt Q99497)
# Assay: primary screen, percent inhibition; read as competition with a fluorescent probe by fluorescence polarization; higher = more effect of the substance
# Details: 100 µM
# Protocol: The screen was conducted using the conditions as described above in 1536-well plates (Corning 3724) with a reaction volume of 8 μL per well. The compound library containing 7887 covalent fragments was purchased at Enamine Ltd. and received as 100 mM DMSO stocks in 384 well LDV Echo plates (Labcyte LP-0200). Stock solutions of 0.26 μM PARK7 and 80 nM JYQ-107 were prepared. Using a Labcyte Echo550 acoustic dispenser, 8 nL of the DMSO stock solution of the library compounds was transferred from the source plates into the empty 1536-well screening plates to obtain a 100 μM final compound concentration. Next, PARK7 (6 μL, final concentration 0.2 μM) was dispensed using a Biotek MultiflowFX liquid dispenser and incubated for 2 h, followed by dispensing the probe JYQ-107 (2 μL, final concentration 20 nM). After 2 h incubation, the FP signal was recorded on a BMG Labtech PHERAstar plate reader (λex/em 480/520 nm). The relative loss of FP signal compared with reference controls was used to calculate the remaining enzyme activity.
# Chain of Parkinson's disease protein 7 (PARK7/DJ1) (Q99497 whole entry, looked up): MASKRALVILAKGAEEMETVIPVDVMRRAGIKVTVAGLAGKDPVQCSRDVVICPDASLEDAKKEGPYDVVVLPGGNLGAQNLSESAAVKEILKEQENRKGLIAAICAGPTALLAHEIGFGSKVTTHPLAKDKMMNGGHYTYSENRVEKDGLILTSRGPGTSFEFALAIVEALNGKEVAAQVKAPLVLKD
row,SMILES,Inhibition %
1,CC1CC1C(=O)N[C@H]1CC[C@@H](CS(=O)(=O)F)C1 (stereo in doubt),90.9%
